PubChem BioAssay
The source made the active and inactive calls.

How the values were obtained:
[1] = E. coli DRC41 culture turbidity changes, primary screen, E. coli filamentation inducer project, strain DRC41, OD650, 48 h (AID 1152);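 note: E. coli MC1000 strain DRC41 lacking acrAB efflux pump and sulA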; conditions: E. coli DRC41 (acrAB sulA), higher = more signal, called active from +8 up or from −8 down
[2] = small-molecule binders of probe aLefty1, primary screen, biochemical, small-molecule microarray, 635/667 nm fluorescence (AID 1153); conditions: higher = more signal;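 note: score merges spot fluorescence with signal-to-noise ratio from the scanned slide images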
[3] = PSAC antagonists in infected red cells, primary screen, cell-based, P. falciparum Indochina, OD700, 1 h (AID 1154); conditions: P. falciparum Indochina infected RBC osmotic lysis, higher = more signal, called active from +8 up or from −8 down
[4] = PSAC antagonists in infected red cells, primary screen, cell-based, P. falciparum Indochina, OD700, 2 h (AID 1155);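 note: lysis reports solute entry through the parasite surface anion channel PSAC; channel blockers reduce lysis of infected cells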; conditions: P. falciparum Indochina infected erythrocytes, osmotic lysis OD700; higher = more signal, called active from +8 up or from −8 down
[5] = osmotic lysis modulators in infected erythrocytes, primary screen, PSAC antagonist project, cell-based, P. falciparum Indochina, OD700, 3 h (AID 1156); conditions: higher = more signal, called active from +8 up or from −8 down
[6] = PSAC antagonists in infected red cells, primary screen, cell-based, P. falciparum Indochina, OD700, 18 h (AID 1157); conditions: P. falciparum Indochina infected erythrocytes, osmotic lysis OD700, 18 h; higher = more signal, called active from +8 up or from −8 down
[7] = modulators of S6 phosphorylation in cells, primary screen, cell-based, A549, cytoblot, luminescence, serum-stimulated (AID 1158); conditions: A549 phospho-S6 cytoblot, 5 h, higher = more signal;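 note: serum-stimulated A549 lung adenocarcinoma cells; signal is phosphorylated S6 detected by cytoblot immunostaining with HRP secondary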
[8] = target: NADPH oxidase 2 (Homo sapiens) (UniProt P04839); assay: NOX2-dependent H2O2 signal modulators, primary screen, NOX inhibitor project, cell-based, HEK293-NOX2, PMA-stimulated, Amplex Red fluorescence (AID 1159); conditions: 45 min, higher = more signal, called active from +8 up or from −8 down; note: test concentration not given here
Chain of NADPH oxidase 2 (Homo sapiens) (P04839 whole entry, looked up): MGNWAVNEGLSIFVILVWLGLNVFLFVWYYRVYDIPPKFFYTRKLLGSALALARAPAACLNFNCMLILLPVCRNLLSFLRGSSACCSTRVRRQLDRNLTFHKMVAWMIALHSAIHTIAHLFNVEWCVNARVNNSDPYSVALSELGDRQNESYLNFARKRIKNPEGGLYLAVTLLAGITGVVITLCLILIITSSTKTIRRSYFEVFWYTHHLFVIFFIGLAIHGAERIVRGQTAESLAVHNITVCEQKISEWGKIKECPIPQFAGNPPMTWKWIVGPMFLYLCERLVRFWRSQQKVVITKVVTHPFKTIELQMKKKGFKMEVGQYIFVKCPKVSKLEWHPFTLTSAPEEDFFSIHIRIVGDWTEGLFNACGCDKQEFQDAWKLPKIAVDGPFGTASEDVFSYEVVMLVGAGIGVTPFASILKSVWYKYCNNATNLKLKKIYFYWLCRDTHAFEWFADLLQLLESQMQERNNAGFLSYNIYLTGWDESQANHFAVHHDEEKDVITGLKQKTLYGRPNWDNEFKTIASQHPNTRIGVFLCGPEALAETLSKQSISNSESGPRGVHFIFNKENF

[9] = target: NADPH oxidase 4 (Homo sapiens) (UniProt Q9NPH5); assay: NOX4-dependent H2O2 signal modulators, primary screen, NOX inhibitor project, cell-based, HEK293-NOX4, tetracycline-induced, Amplex Red fluorescence (AID 1160); conditions: 45 min, higher = more signal, called active from +8 up or from −8 down
Chain of NADPH oxidase 4 (Homo sapiens) (Q9NPH5 whole entry, looked up): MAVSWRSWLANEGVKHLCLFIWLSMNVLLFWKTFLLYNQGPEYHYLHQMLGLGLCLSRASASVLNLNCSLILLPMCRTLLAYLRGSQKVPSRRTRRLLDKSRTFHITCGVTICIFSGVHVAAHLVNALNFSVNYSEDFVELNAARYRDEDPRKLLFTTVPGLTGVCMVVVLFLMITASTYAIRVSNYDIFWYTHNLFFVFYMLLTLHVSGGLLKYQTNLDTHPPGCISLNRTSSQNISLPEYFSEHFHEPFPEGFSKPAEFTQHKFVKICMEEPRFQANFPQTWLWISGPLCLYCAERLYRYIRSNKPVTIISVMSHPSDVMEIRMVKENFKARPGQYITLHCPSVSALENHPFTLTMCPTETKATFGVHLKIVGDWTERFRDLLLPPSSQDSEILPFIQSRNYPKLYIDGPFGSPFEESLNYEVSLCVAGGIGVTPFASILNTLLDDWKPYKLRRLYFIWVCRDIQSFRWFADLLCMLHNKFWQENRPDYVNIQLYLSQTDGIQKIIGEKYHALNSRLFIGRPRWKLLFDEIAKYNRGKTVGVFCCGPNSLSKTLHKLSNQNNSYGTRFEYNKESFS

[10] = target: NADPH oxidase 5 (Homo sapiens) (UniProt Q96PH1); assay: NOX5-dependent H2O2 signal modulators, primary screen, NOX inhibitor project, cell-based, HEK293-NOX5, Amplex Red fluorescence (AID 1161); conditions: HEK293-NOX5, ionomycin, 45 min, higher = more signal
Chain of NADPH oxidase 5 (Homo sapiens) (Q96PH1 whole entry, looked up): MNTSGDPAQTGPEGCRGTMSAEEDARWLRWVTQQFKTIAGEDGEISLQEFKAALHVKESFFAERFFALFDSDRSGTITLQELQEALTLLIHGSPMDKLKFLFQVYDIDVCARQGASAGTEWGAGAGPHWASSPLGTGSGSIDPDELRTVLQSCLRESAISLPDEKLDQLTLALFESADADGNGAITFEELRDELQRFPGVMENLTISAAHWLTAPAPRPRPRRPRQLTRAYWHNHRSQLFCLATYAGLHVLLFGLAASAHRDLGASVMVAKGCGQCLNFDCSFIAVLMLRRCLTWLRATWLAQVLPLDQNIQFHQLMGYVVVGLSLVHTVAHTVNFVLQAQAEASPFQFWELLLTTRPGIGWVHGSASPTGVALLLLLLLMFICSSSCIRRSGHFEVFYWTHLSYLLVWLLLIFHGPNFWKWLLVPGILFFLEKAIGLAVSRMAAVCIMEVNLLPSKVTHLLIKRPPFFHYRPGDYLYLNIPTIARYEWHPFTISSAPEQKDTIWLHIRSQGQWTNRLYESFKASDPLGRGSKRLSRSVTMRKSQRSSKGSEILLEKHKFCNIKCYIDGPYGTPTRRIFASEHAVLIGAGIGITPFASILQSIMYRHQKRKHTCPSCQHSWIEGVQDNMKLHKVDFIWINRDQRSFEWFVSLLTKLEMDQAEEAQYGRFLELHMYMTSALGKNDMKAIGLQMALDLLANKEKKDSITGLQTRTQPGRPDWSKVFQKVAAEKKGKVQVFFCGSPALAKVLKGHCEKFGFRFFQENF

SMILES | z-score [1] | composite z-score [2] | z-score [3] | z-score [4] | z-score [5] | z-score [6] | z-score [7] | z-score [8] | z-score [9] | z-score [10]
CCOC(=O)C1=CCC(c2ccc(C#N)cc2)N(S(=O)(=O)c2ccc(C)cc2)C1 (stereo not given) | 0.26 (inactive) | 0.262 | 5.29 (inactive) | 1.12 (inactive) | 0.632 (inactive) | 0.557 (inactive) | -0.118 | 0.292 (inactive) | 0.62 (inactive) | -0.303
CC(C)(C)OC(=O)CC[C@]1(C(=O)N2CCCCC2)N=C(c2ccc(OCCCO)cc2)O[C@H]1c1ccccc1N=[N+]=[N-] | 1.66 (inactive) | 0.19 | 32.1 (active) | 28.8 (active) | 2.17 (inactive) | 7.7 (inactive) | -0.167 | -3.53 (inactive) | 0.976 (inactive) | -1.46
O=C1C=CC(=O)[C@@H]2CC(COc3ccccc3)=C3[C@@H](CCc4ccccc4)OB(O)C[C@@H]3[C@H]12 | -0.365 (inactive) | 0.0491 | 3.41 (inactive) | -0.0365 (inactive) | -0.0433 (inactive) | 0.0107 (inactive) | 0.0482 | -0.511 (inactive) | -3.32 (inactive) | -5.88
O=C1N(CCS(=O)(=O)c2ccccc2)Cc2ccccc2[C@H]2OC(c3ccc(OCCCO)cc3)=N[C@@]12CCS(=O)(=O)c1ccccc1 | -0.0143 (inactive) | 0.197 | 31.1 (active) | 28.4 (active) | 3.2 (inactive) | 6.48 (inactive) | 0.834 | 0.644 (inactive) | 1.5 (inactive) | 0.357
Cc1ccc(S[C@]2(C(=O)NCC(C)C)CC(=O)N(Cc3ccccc3Cl)[C@@H]2c2ccc(CO)cc2)cc1 | -0.132 (inactive) | -0.188 | 1.14 (inactive) | 0.61 (inactive) | -0.23 (inactive) | 0.0839 (inactive) | 0.534 | -1.85 (inactive) | 0.717 (inactive) | -0.393
COCCOC(=O)N1C(=O)[C@@]2(c3cc(C#CCC(C(=O)OC)C(=O)OC)ccc31)[C@H](c1ccccc1OCCO)N1[C@H](c3ccccc3)[C@H](c3ccccc3)OC(=O)[C@H]1[C@@H]2C(=O)N1CCc2cc(OC)c(OC)cc2C1 | 2.09 (inactive) | 0.438 | 1.87 (inactive) | -0.226 (inactive) | -0.23 (inactive) | -0.466 (inactive) | 0.61 | 1.26 (inactive) | 1.56 (inactive) | 0.631
COc1ccc(C(=O)Nc2cccc(CN3C(=O)[C@@]4(O[C@@H](CCn5cc(CCO)nn5)[C@H]([Si](C)(C)c5ccc(OC)cc5)[C@H]4C)c4ccccc43)c2)cc1 | -2.23 (inactive) | 0.223 | 13.4 (active) | 2.74 (inactive) | 0.318 (inactive) | 1.26 (inactive) | -0.782 | -3.75 (inactive) | -0.389 (inactive) | 2.37
COc1ccc([Si](C)(C)[C@@H]2[C@@H](CCn3cc([C@H](O)c4ccccc4)nn3)O[C@]3(C(=O)N(Cc4cccc(N5CCOC5=O)c4)c4ccccc43)[C@H]2C)cc1 | 1 (inactive) | -0.328 | 26.3 (active) | 12.8 (active) | 1.33 (inactive) | 1.68 (inactive) | 0.324 | -0.662 (inactive) | 2.29 (inactive) | 1.84
CCN(CC)c1ccc(N2CC=CC34O[C@@H]5C=CCCOC(=O)C5[C@H]3C(=O)N(CCCCCO)[C@@H]4C2=O)cc1 (stereo not given in full) | 2.82 (inactive) | 0.0391 | 2 (inactive) | -0.0803 (inactive) | 1.11 (inactive) | 0.352 (inactive) | -0.195 | -0.11 (inactive) | 0.604 (inactive) | 0.895
O=C1OCCC=C[C@H]2OC34C=CCN(Cc5ccccc5)C(=O)[C@H]3N(CCCO)C(=O)[C@@H]4C12 (stereo not given in full) | 2.94 (inactive) | -0.101 | 0.64 (inactive) | -0.306 (inactive) | 0.739 (inactive) | -0.996 (inactive) | 0.84 | -1.96 (inactive) | -2.93 (inactive) | -3.28
Cc1ccc([C@H]2[C@H](C(=O)O)[C@H](Sc3ccccc3)[C@@H](C(C)C)N2S(=O)(=O)c2ccc(C)cc2)cc1 | -1.51 (inactive) | -0.0675 | 1.09 (inactive) | 0.456 (inactive) | -0.922 (inactive) | 0.781 (inactive) | -0.137 | 1.01 (inactive) | 0.349 (inactive) | 1.16
COc1cc2c(cc1OC)CN(C(=O)[C@@H]1[C@H]3C(=O)O[C@H](c4ccccc4)[C@H](c4ccccc4)N3[C@H](c3ccccc3OCCO)[C@@]13C(=O)Nc1ccc(C#CCNC(N)=O)cc13)CC2 | 0.97 (inactive) | 0.882 | 1.14 (inactive) | -0.45 (inactive) | 0.333 (inactive) | -2.15 (inactive) | 3.09 | 1.24 (inactive) | 0.964 (inactive) | -0.0555
[N-]=[N+]=NCc1ccccc1C[C@@]1(C(=O)N2CCOCC2)N=C(c2ccc(OCCCO)cc2)O[C@@H]1c1ccccc1CN=[N+]=[N-] | 0.562 (inactive) | 0.429 | 28.2 (active) | 21.5 (active) | 3.05 (inactive) | 5.86 (inactive) | 0.0883 | -1 (inactive) | 1.26 (inactive) | 1.08
CS(=O)(=O)CCOC(=O)C1=CC(c2ccc(CO)cc2)=CC(C2CC2)N(Cc2cc3c(cc2Br)OCO3)C=C1C(=O)OCCS(C)(=O)=O (stereo not given) | -1.9 (inactive) | 0.199 | 17.2 (active) | 3.22 (inactive) | 0.904 (inactive) | 1.29 (inactive) | 0.376 | -1.77 (inactive) | -0.749 (inactive) | -2.03
O=C(CS)NCCCCCCNC(=O)[C@H]1C[C@H]2C(=O)N3CCC[C@H]3C(=O)N2[C@H]1c1cccc(OCCO)c1 | -1.17 (inactive) | 0.105 | 5.08 (inactive) | 0.331 (inactive) | -0.645 (inactive) | 0.253 (inactive) | 0.598 | 1.25 (inactive) | 0.799 (inactive) | 0.0469
C#CCN(C(/C=C/c1ccccc1)CO)C(C(=O)O)c1ccccc1 (stereo not given) | 1.86 (inactive) | -0.319 | 0.175 (inactive) | -1.57 (inactive) | -0.168 (inactive) | -2.09 (inactive) | 1.81 | -0.269 (inactive) | -0.46 (inactive) | -0.191
NC(=O)NCC#Cc1ccc2c(c1)[C@]1(C(=O)N2)[C@H](C(=O)NC[C@H](O)c2ccccc2)[C@H]2C(=O)O[C@H](c3ccccc3)[C@H](c3ccccc3)N2[C@@H]1c1ccc(O)cc1 | -0.765 (inactive) | -0.149 | 0.397 (inactive) | -0.0004 (inactive) | 2.63 (inactive) | -0.048 (inactive) | -0.0546 | 1.3 (inactive) | 0.02 (inactive) | 0.404
Cc1ccc(S[C@]2(C(=O)NCc3ccccc3)CC(=O)N(Cc3ccccc3Cl)[C@@H]2c2ccc(CO)cc2I)cc1 | 0.196 (inactive) | 0.0903 | 3.44 (inactive) | 0.68 (inactive) | 1.9 (inactive) | 0.255 (inactive) | 0.379 | 2.76 (inactive) | -0.824 (inactive) | 0.774
NCCCCCNC(=O)[C@H]1C[C@H]2C(=O)NCC(=O)N2[C@H]1c1cccc(OCCO)c1 | 1.5 (inactive) | -0.505 | 2.03 (inactive) | 0.508 (inactive) | 2.65 (inactive) | 0.0799 (inactive) | 0.753 | 0.972 (inactive) | 1.02 (inactive) | 1.39
O=C(CS)NCCCCCCNC(=O)[C@@H]1C[C@@H]2C(=O)N3CCC[C@H]3C(=O)N2[C@@H]1c1ccc(O)cc1 | 0.113 (inactive) | -0.55 | 4.95 (inactive) | 0.471 (inactive) | 2.2 (inactive) | 0.252 (inactive) | -0.574 | 0.489 (inactive) | -1.38 (inactive) | -0.141
COC(=O)[C@@]1(Cc2ccc(F)cc2)[C@H]2c3cc(C(=O)N4CCCC4)n(Cc4cccc5ccccc45)c3C[C@H]2CN1C(=O)c1ccccc1 | -2.25 (inactive) | 0.342 | 3.9 (inactive) | 1.03 (inactive) | 1.22 (inactive) | 0.863 (inactive) | -0.875 | 0.836 (inactive) | -0.021 (inactive) | -0.666
COc1ccc([Si](C)(C)[C@@H]2[C@@H](CC(=O)N(CCO)Cc3ccccc3)O[C@]3(C(=O)N(C)c4ccccc43)[C@H]2C)cc1 | -0.733 (inactive) | 0.31 | 11.8 (active) | 2.07 (inactive) | -0.87 (inactive) | 0.57 (inactive) | 0.388 | 0.406 (inactive) | 0.965 (inactive) | -1.21
COc1ccc(C(O)C2C=CC3C(=O)N(C)C(=O)C3N2Nc2ccccc2)cc1OCc1ccccc1 (stereo not given) | -1.69 (inactive) | 0.0451 | 1.68 (inactive) | 1.36 (inactive) | 0.272 (inactive) | 1.1 (inactive) | -1.17 | -1.25 (inactive) | -4.36 (inactive) | -2.57
Cc1cc(C)c(C(O)C2C=CC3C(=O)N(C)C(=O)C3N2Nc2ccccc2)c(C)c1 (stereo not given) | -1.52 (inactive) | 1.5 | 0.277 (inactive) | 0.519 (inactive) | -0.168 (inactive) | 1.03 (inactive) | -0.858 | -0.802 (inactive) | -3.6 (inactive) | -1.96
Cc1cc(C)cc(N2C(=O)CS(=O)(=O)C2c2cccc([N+](=O)[O-])c2)c1 (stereo not given) | 0.469 (inactive) | 1.33 | 0.548 (inactive) | -0.385 (inactive) | 0.809 (inactive) | -1.48 (inactive) | 1.48 | 0.316 (inactive) | 0.227 (inactive) | 1.63
COCC(=C=CC[C@@H](O)c1ccc(CO)o1)CCO | 2.61 (inactive) | -0.205 | 1.6 (inactive) | -0.908 (inactive) | -0.949 (inactive) | -1.11 (inactive) | 3.11 | -1.84 (inactive) | -0.922 (inactive) | -1.06
